This is an account of results in PubChem BioAssay AID463173 (ICCB-Longwood Screening Facility, Harvard Medical School, 2010).

In all, about 52,000 compounds went through this assay and about 4,300 (8.3%) were called active. Many of the other results were omitted from the sample, so actives are more common in it than they were. Unmarked numbers belong to inactive results. No stated cut-off is given here; in the data, active means survival mostly below about 52% (no sharp cut-off); inactive means mostly above about 56%.

The test system of this assay is DeltatarO mutant. In words: S. aureus survival, RN4220 and DeltatarO strains – OD600, teichoic acid synthesis inhibitors, primary screen (AID 463173). Particulars: S. aureus RN4220 wild type/DeltatarO growth, OD600, 18 h, active compounds read low, screened at 18.75 µg/mL (by protocol).
For `CCc1ccc(CNC(=O)c2ccc3c(c2)nc2n3CCCCC2)cc1`, the survival was 79%. The value for `COC(=O)c1sc(N2C(=O)c3oc4ccccc4c(=O)c3C2c2ccc(O)cc2)nc1C` (centres undefined) was 121%; that for `Cc1ccc(-n2nc(C)c3c(C(=O)NCCc4ccc(S(N)(=O)=O)cc4)cc(C)nc32)cc1` was 118%. The result for `O=C(NC1CCCCC1)c1ccc2c(c1)sc1nc(-c3ccccc3)cn12` reads 69%; that for `COc1ccc(-c2noc(-c3ccc(NCCc4ccccc4)c([N+](=O)[O-])c3)n2)cc1OC`, 57%; that for `Cc1cc(C)cc(-n2c(SCC(=O)Nc3ccccc3)nc3c(oc4ccccc43)c2=O)c1`, 101%.

For `CCN1CCN(c2cc(C)c3cc(NC(=O)c4cccc(C(F)(F)F)c4)ccc3n2)CC1`, the survival was 63%. The result for `COc1ccc(C2=C(C)C(=O)N(Cc3ccc(C(=O)NC(C)c4ccccc4)cc3)S2(=O)=O)cc1` (centres undefined) reads 91%; that for `O=C1CSC(N(c2ccccc2)c2ccccc2)=N1`, 96%; that for `CCOC(=O)c1c(N)sc2c(OC)c(Br)ccc12`, 1% (active). The result for `Cc1ccc(-n2ncc3c(Nc4ccc(Oc5ccccc5)cc4)ncnc32)cc1` reads 68%. The result for `O=C(CCC1CCCC1)N1CCc2c([nH]c3ccccc23)C1c1ccc(F)cc1` (centres undefined) reads 99%. As for `CCOc1ccc(NC(=O)CC2C(=O)OCCN2CC)cc1` (centres undefined), the survival is 56%. The result for `Cc1c(Cl)cccc1N1CC(c2nc3ccccc3n2Cc2ccccc2F)CC1=O` (centres undefined) reads 41%; that for `Cc1ccccc1-n1nc(CO)c(C(=O)NCc2cccs2)n1`, 79%. The result for `O=C(NCCc1ccc(Cl)cc1)c1ccc(CS(=O)Cc2cccc(Cl)c2)o1` (centres undefined) reads 38% (active). Regarding `COc1ccc(-c2nc(CS(=O)CC(=O)NCc3ccccc3Cl)c(C)o2)cc1OC` (centres undefined), the survival was 72%. The value for `Cc1cc(Br)ccc1NC(=O)C(Cc1ccccc1)NS(=O)(=O)c1ccc(Br)s1` (centres undefined) was 114%; that for `NNC(=O)C(Sc1n[nH]c(=O)[nH]c1=O)c1ccccc1` (centres undefined) was 80%. The result for `Cc1cc(Nc2cccc(C(F)(F)F)c2)nc2ccc(NC(=O)c3ccc(=O)[nH]c3)cc12` reads 37% (active). For the molecule `Cc1oc2cc3oc(=O)c(CC(=O)NCc4ccccc4)c(C)c3cc2c1C`, the survival is 73%. For the molecule `CCN(c1ccc(Cl)cc1)S(=O)(=O)c1nnc(NC(=O)c2ccccc2C)s1`, the survival was 8% (active). The value for `Cc1ccc(-n2nc(C)c3c(C)cc(=O)n(CC(=O)NC(C)C)c32)cc1` was 105%; that for `C=CCn1c(C(=O)OCC)cc2oc(C)cc21` was 119%; that for `CCCN1C(C(=O)c2ccccc2)=C(OC(=O)c2ccc(OC)cc2)c2ccccc2S1(=O)=O` was 56%. On to `Cc1ccc(NC(=O)Nc2ccc3nc(N4CCN(C)CC4)cc(C)c3c2)cc1C`, for which the survival is 101%. For the molecule `Oc1c(C(c2ccccc2)N2CCC3(CC2)OCCO3)sc2nc(-c3ccco3)nn12` (centres undefined), the survival was 69%. The result for `CCN1C(=O)C2(c3ccccc31)c1c(oc3ccc(C)cc3c1=O)C(=O)N2CCCOC(C)C` (centres undefined) reads 49%. The value for `CCCOc1cccc(C2c3c(oc4ccc(F)cc4c3=O)C(=O)N2CCc2ccc(OC)cc2)c1` (centres undefined) was 92%; that for `COc1ccc(NC(=O)C(C)N2CCN(C)CC2)cc1` (centres undefined) was 86%. The result for `CN(C)c1ccc(CNS(=O)(=O)c2ccc3[nH]c4c(c3c2)CCCCC4)cc1` reads 84%; that for `Cc1cccn2c(=O)c(C(=O)NCc3ccc(F)cc3)c(O)nc12`, 119%; that for `Cc1ccccc1Oc1nc2c(c(=O)n(C)c(=O)n2C)n1Cc1ccc(Br)cc1`, 143%.

For `O=C(Nc1ccc(F)cc1)[C@H](Cc1ccccc1)N1Cc2ccccc2C1=O`, the survival is 89%.

Take `Cc1cc(NC(c2nnc(-c3ccccc3)o2)c2ccccc2F)ccc1Br` (centres undefined): the survival was 40%. Turning to `COC(=O)c1c(C)sc(-c2c(-c3cccc(OC)c3)[nH]c3c2c(=O)[nH]c(=O)n3C)c1O`, the survival was 43% (active). The result for `CNC(=O)C1CCC(Cn2c(=O)c3sccc3n(Cc3ccc(F)cc3)c2=O)CC1` (centres undefined) reads 79%; that for `Cc1c(C(=O)N(Cc2ccc(N(C)C)cc2)Cc2ccco2)oc2cc(Br)ccc12`, 68%. As to `CCCOc1ccc(CNC(=O)C2CCN(c3nc4ccccc4nc3C(F)(F)F)CC2)cc1`, the survival is 75%.

For the molecule `CN(C(=O)c1c2c(nc3ccccc13)C(=O)N(C1CCCCC1)C2)c1ccc(F)cc1`, the survival is 0% (active). The value for `O=C(NCc1cccc(Cl)c1)c1cccn1-c1nnc(N2CCCC2)s1` was 37% (active); that for `COc1cccc(CNC(=O)Nc2ccc3c(c2)N(C)C(=O)c2ccccc2S3)c1` was 42% (active). On to `COc1cc(CNCCSc2nnnn2C)ccc1OCc1ccccc1`, for which the survival is 73%.

For `COc1ccccc1CNC(=O)C1CCN(S(=O)(=O)c2ccc3c(c2)CCCN3C(C)=O)CC1`, the survival is 83%. The result for `COC(=O)c1cc2occc2n1Cc1nc(-c2ccc(C)cc2)oc1C` reads 69%; that for `COc1ccccc1C(=O)Oc1c(Sc2ccccc2)c(C)nn1C(C)(C)C`, 87%; that for `CCc1cccc(C)c1NC(=O)CN1CCCN(Cc2ccc(C)cc2)S1(=O)=O`, 8% (active). For `COc1cccc(NC(=O)C2CCCN(c3nnc(-n4c(C)ccc4C)s3)C2)c1` (centres undefined), the survival is 79%. The result for `Cc1nn(-c2ccccc2)c2[nH]c(=O)c(CNCc3cccnc3)cc12` reads 102%. Turning to `CCOC(=O)c1cc(S(=O)(=O)N2CCN(c3ccccc3F)CC2)[nH]n1`, the survival is -5% (active). The value for `Cc1c(Cl)cccc1NC(=O)CSc1nc(=O)[nH]c2c1CCC2` was 93%. The value for `CCN1C(C(=O)c2ccccc2)=C(OC(=O)COc2ccc(C)cc2)c2ccccc2S1(=O)=O` was 79%; that for `COc1ccc(-n2c(=O)c3ccc(C(=O)NCc4ccc(C)cc4)cc3n(Cc3ccc(F)cc3Cl)c2=O)cc1` was 99%.

For `CS(=O)(=O)N(Cc1ccccc1)c1ccc(C(=O)Nc2cccc(Cl)c2)cc1`, the survival was 36% (active). The result for `Cc1ccc2ncc(C(=O)Nc3cccc(C(F)(F)F)c3)c(=O)n2c1` reads 122%; that for `Cc1ccc(Nc2c(-c3ccsc3)nc3cccc(C)n23)cc1`, 25% (active). Consider `COc1ccc(NC(=O)C2CCN(S(=O)(=O)c3ccc4c(c3)CCCC(=O)N4)CC2)cc1Cl`, for which the survival is 78%. With `CCN(CC)C(=O)CSc1nc(-c2ccccc2F)nc2c1Cc1c(CO)cnc(C)c1O2`, the survival is 101%. `COc1ccc(C(=O)N2CC(=O)Nc3ccc(F)cc3C2c2ccc(F)cc2)c(OC)c1` (centres undefined): the survival is 58%. In the case of `N#Cc1ccc(NC(=O)C2Cc3ccccc3CN2S(=O)(=O)c2ccc(F)cc2)cc1` (centres undefined), the survival is 54%. On to `Cc1ccccc1C(=O)Nc1nnc(S(=O)(=O)N2c3ccccc3CC2C)s1` (centres undefined), for which the survival was 20% (active). The value for `COc1ccc(N2CCN(C(=O)CSc3c4c(nc5ccc(Cl)cc35)CCCC4)CC2)cc1` was 35% (active); that for `CCN(c1cc(C)cc(C)c1)S(=O)(=O)c1nnc(NC(=O)c2cccs2)s1` was 25% (active). For `CCCN1C2CCCC1CC(NC(=O)NC1CCCCC1)C2` (centres undefined), the survival is 59%. The value for `CCCC12CN3CC(CCC)(CN(C1)C3c1ccc(OCc3ccccc3)cc1)C2=O` (centres undefined) was 112%; that for `CCOc1ccc(CNCc2c(C(=O)O)n(Cc3ccc(OC)cc3)c3ccccc23)cc1` was 82%; that for `Cc1ccc(CNC(=O)c2nc(SCc3ccc(F)cc3)ncc2Cl)cc1` was 71%. Regarding `CN(C)c1cccc(C(=O)N2CCC(c3ccncc3)CC2)c1`, the survival is 88%. On to `CCOc1ccccc1OCCCCn1c(-c2ccc(Cl)cc2)nc2ccccc2c1=O`, for which the survival was 45%.

As for `Cc1cc(Br)ccc1NC(=O)CN1C(=O)c2cccnc2Sc2ccccc21`, the survival is 90%. The result for `COc1ccccc1-c1noc(CSc2nc3ccc(C)cc3[nH]2)n1` reads 102%. `Cc1cccc(CNC(=O)c2ccc3c(c2)N(C)CCS3)c1`: the survival was 65%. `NCCSC1CC(=O)N(c2ccc(Cl)cc2)C1=O` (centres undefined): the survival is 88%. The result for `COc1ccc(OC)c(NC(=O)c2nc(SCc3ccccc3F)ncc2Cl)c1` reads 70%; that for `COc1ccccc1OC(C)C(=O)Nc1cccc(-c2nc3ccccc3s2)c1` (centres undefined), 37% (active); that for `CC(=O)c1ccc(NC(=O)CSc2cn(CC(=O)N3CCCCC3)c3ccccc23)cc1`, 63%. The result for `O=C(CSc1nc2nccnc2c(=O)n1CCc1c[nH]c2ccccc12)Nc1ccccc1F` reads 46% (active). The value for `CCOC(=O)c1c(C)[nH]c(C)c1S(=O)(=O)NCC(=O)N1CCN(c2ccccc2F)CC1` was 76%; that for `O=c1cc2nc(-c3ccccc3)nc(SCc3cccc(Br)c3)n2[nH]1` was 98%; that for `CC(=O)c1ccc(N2CCN(S(=O)(=O)c3c(C)nc4sc(C)cn4c3=O)CC2)cc1` was 75%. `O=C(Nc1ccc(OC(F)(F)F)cc1)C1CCCN(S(=O)(=O)c2ccc(Br)s2)C1` (centres undefined): the survival is 80%. The result for `COc1ccc(-c2noc(CN(C(=O)C(C)Oc3ccc(C)cc3)C(C)C)n2)cc1` (centres undefined) reads 63%; that for `CCC1Oc2ccccc2N(CC(=O)NCc2ccc(C)cc2)C1=O` (centres undefined), 78%. Regarding `COc1ccc(Cl)cc1NC(=O)Cn1ncc2c3ccccc3n(C)c2c1=O`, the survival was 135%. The result for `CCCCOc1ccc(C(=O)NCCc2csc(-c3cccc(F)c3)n2)cc1` reads 96%; that for `CCOC(=O)c1c(C)oc2nc(C)nc(Nc3ccc(C)c(Cl)c3)c12`, 89%; that for `CCCCN(CC)C(=O)C1CCC(CNS(=O)(=O)c2cccc3nsnc23)CC1` (centres undefined), 83%.

For the molecule `CCc1ccc(CNC(=O)c2cc3c(=O)oc4ccc(C)cc4c3s2)cc1`, the survival is 82%. Turning to `Cc1cc(O)c(CN2CCN(c3ccc(F)cc3)CC2)c2oc(=O)cc(C)c12`, the survival is 46%. The value for `O=C(O)C1CCCCC1C(=O)Nc1cccc(C(=O)N2CCCCC2)c1` (centres undefined) was 101%. Regarding `COc1ccc(C2C(=O)N(C3CCC(C)CC3)CC(=O)N2CCC2=CCCCC2)cc1OC` (centres undefined), the survival is -1% (active). As for `CCc1ccc(NC(=O)c2ccc(CNS(=O)(=O)c3ccc4c(c3)C(C)(C)C(=O)N4C)cc2)cc1`, the survival was 64%. The result for `COc1nc(-c2ccc(C)cc2)ccc1-c1noc(-c2ccc(C(C)(C)C)cc2)n1` reads 47%. The result for `O=C(CN1c2ccc(Br)cc2-c2ccccc2S1(=O)=O)N1CCCCC1` reads 91%.
